{"source": "PubChem BioAssay (NCATS)", "note": "Records with an inconclusive call do not appear. Active and inactive are the calls of the source. Calls come from the whole dose curve; as a rule, active = well fitted cell-killing curve with a large enough effect; inconclusive = small, poorly fitted or top-dose-only effect, or effect the other way; inactive = no such curve, though single readings can be large or run the other way. Potency is the fitted concentration of half-maximal effect."}
{"assay": "Quantitative High-Throughput drug screen in 47 multiple myeloma cell lines against the NCATS MIPE library collection: LP1_DSMZ cell viability assay (AID 1918982); note: nearly all actives have a fitted effect of over 35% in size", "details": "LP1 myeloma viability, CellTiter-Glo ATP luminescence, 48 h; series mostly up to 45.8 µM; viability (% of control): at the top concentration", "summary_of_the_method": "(§1)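 Cells were exposed to library compounds for 48 hours, after which ATP was measured by CellTiter-Glo. Signal was taken as median relative luminescence units.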"}
{"smiles": "NC(=O)C1CCCc2c1[nH]c1ccc(Cl)cc21", "note": "(stereo unspecified)", "viability (% of control)": "89.6% (inactive)"}
{"smiles": "CC(C)(Sc1ccc(CCN(CCCCC2CCCCC2)C(=O)NC2CCCCC2)cc1)C(=O)O", "Potency": "16.6 µM (active)"}
{"smiles": "NC[C@H](O)c1ccc(O)c(O)c1", "viability (% of control)": "102% (inactive)"}
{"smiles": "O=C1CCC(N2C(=O)c3ccccc3C2=O)C(=O)N1", "note": "(stereo unspecified)", "viability (% of control)": "115% (inactive)"}
{"smiles": "Cc1cc2c(C(C)C)c(O)c(O)c(C=O)c2c(O)c1-c1c(C)cc2c(C(C)C)c(O)c(O)c(C=O)c2c1O", "Potency": "16.6 µM (active)"}
{"smiles": "Clc1ccc(Nc2nnc(Cc3ccncc3)c3ccccc23)cc1", "Potency": "11.8 µM (active)"}
{"smiles": "CCn1c(-c2nonc2N)nc2cnc(Oc3cccc(NC(=O)c4ccc(OCCN5CCOCC5)cc4)c3)cc21", "Potency": "14.8 µM (active)"}
{"smiles": "NCCCC(N)(C(=O)O)C(F)F", "note": "(stereo unspecified)", "Potency": "1.48 µM (active)"}
{"smiles": "COc1nc(-c2ccc3c(c2)OCO3)n(-c2ccc(NC(=O)CSc3ccccc3)cc2)n1", "viability (% of control)": "127% (inactive)"}
{"smiles": "COc1cc2c(cc1OC)CN(CCc1ccc(NC(=O)c3cccc4c(=O)c5cccc(OC)c5[nH]c34)cc1)CC2", "viability (% of control)": "86.9% (inactive)"}
{"smiles": "CC(C)(C)OC(=O)CN(Cc1ccc(Cl)cc1)Cc1ccc([N+](=O)[O-])s1", "Potency": "18.7 µM (active)"}
{"smiles": "CCCn1c(=O)c2[nH]c(C34CC5CC3C[C@@H](C5)C4)nc2n(CCC)c1=O", "Potency": "11.8 µM (active)"}
{"smiles": "Cc1cc(SCc2sc(-c3ccc(C(F)(F)F)cc3)nc2C)ccc1OCC(=O)O", "viability (% of control)": "88.4% (inactive)"}
{"smiles": "CCCCCCCc1ccc(CCc2cccc(O)c2C(=O)O)cc1", "Potency": "16.6 µM (active)"}
{"smiles": "CC[C@@H](C)[C@H](NC(=O)[C@H](CC1CCCCC1)NC(=O)c1ccno1)C(=O)N1CCC2(CCc3ccccc32)CC1", "Potency": "9.35 µM (active)"}
{"smiles": "O=C(Nc1ccc(F)c(C(F)(F)F)c1)Nc1nnc(-c2ccncc2)s1", "Potency": "3.72 µM (active)"}
{"assay": "Quantitative High-Throughput drug screen in 47 multiple myeloma cell lines against the NCATS MIPE library collection: KMS28PE_JCRB cell viability assay (AID 1918983); note: nearly all actives have a fitted effect of over 35% in size", "details": "KMS28PE multiple myeloma viability, CellTiter-Glo ATP, 48 h; series mostly up to 45.8 µM; viability, % of DMSO control: at the top concentration", "summary_of_the_method": "as §1"}
{"smiles": "NC(=O)C1CCCc2c1[nH]c1ccc(Cl)cc21", "note": "(stereo unspecified)", "viability, % of DMSO control": "133% (inactive)"}
{"smiles": "COc1cc(F)c(F)c(Nc2ccc(I)cc2F)c1NS(=O)(=O)C1(C[C@H](O)CO)CC1", "Potency": "5.26 µM (active)"}
{"smiles": "N#Cc1ccc(C(c2ccc(C#N)cc2)n2cncn2)cc1", "Potency": "6.62 µM (active)"}
{"smiles": "CC(C)(Sc1ccc(CCN(CCCCC2CCCCC2)C(=O)NC2CCCCC2)cc1)C(=O)O", "Potency": "8.33 µM (active)"}
{"smiles": "NC[C@H](O)c1ccc(O)c(O)c1", "Potency": "18.7 µM (active)"}
{"smiles": "Nc1nc2ccc(OC(F)(F)F)cc2s1", "Potency": "23.5 µM (active)"}
{"smiles": "Cc1cc2c(C(C)C)c(O)c(O)c(C=O)c2c(O)c1-c1c(C)cc2c(C(C)C)c(O)c(O)c(C=O)c2c1O", "Potency": "18.7 µM (active)"}
{"smiles": "Clc1ccc(Nc2nnc(Cc3ccncc3)c3ccccc23)cc1", "Potency": "20.9 µM (active)"}
{"smiles": "O=C1CCCC2=C1C(c1[nH]ncc1Cl)N=C(Nc1nc3ccccc3o1)N2", "note": "(stereo unspecified)", "viability, % of DMSO control": "120% (inactive)"}
{"smiles": "Cc1ccc(N(CC2=NCCN2)c2cccc(O)c2)cc1", "Potency": "5.26 µM (active)"}
{"smiles": "Cn1cc(-c2ccc3nnc(C(F)(F)c4ccc5ncccc5c4)n3n2)cn1", "viability, % of DMSO control": "164% (inactive)"}
{"smiles": "COc1nc(-c2ccc3c(c2)OCO3)n(-c2ccc(NC(=O)CSc3ccccc3)cc2)n1", "Potency": "14.8 µM (active)"}
{"smiles": "O=c1ncn2nc(Sc3ccc(F)cc3F)ccc2c1-c1c(Cl)cccc1Cl", "viability, % of DMSO control": "125% (inactive)"}
{"smiles": "Cc1ccc(NC(=O)c2cccc(C(C)(C)C#N)c2)cc1Nc1ccc2ncn(C)c(=O)c2c1", "Potency": "11.8 µM (active)"}
{"smiles": "CC(C)(C)OC(=O)CN(Cc1ccc(Cl)cc1)Cc1ccc([N+](=O)[O-])s1", "Potency": "20.9 µM (active)"}
{"smiles": "Cc1c(CCOc2ccc(C(=O)O)cc2)c2cc(Cl)ccc2n1C(c1ccccc1)c1ccccc1", "Potency": "23.5 µM (active)"}
{"smiles": "CCC(=O)N[C@H]1CC[C@H](C(=O)N(C)c2ccc(-c3nc4ccccc4o3)cc2)C1", "Potency": "18.7 µM (active)"}
{"assay": "Quantitative High-Throughput drug screen in 47 multiple myeloma cell lines against the NCATS MIPE library collection: L363_DSMZ cell viability assay (AID 1918984); note: nearly all actives have a fitted effect of over 40% in size", "details": "L363 myeloma viability, CellTiter-Glo ATP luminescence, 48 h; series mostly up to 45.8 µM; viability (% of control): at the top concentration", "summary_of_the_method": "as §1"}
{"smiles": "CC(C)(Sc1ccc(CCN(CCCCC2CCCCC2)C(=O)NC2CCCCC2)cc1)C(=O)O", "viability (% of control)": "93.3% (inactive)"}
{"smiles": "CCCc1nn(C)c2c(=O)[nH]c(-c3cc(S(=O)(=O)N4CCN(C)CC4)ccc3OCC)nc12", "viability (% of control)": "88.5% (inactive)"}
{"smiles": "Nc1nc2ccc(OC(F)(F)F)cc2s1", "viability (% of control)": "97% (inactive)"}
{"smiles": "CN(C)c1ccc(C2Nc3ccc4ccccc4c3C3=C2C(=O)CC(C)(C)C3)cc1Br", "note": "(stereo unspecified)", "viability (% of control)": "118% (inactive)"}
{"smiles": "Clc1ccc(Nc2nnc(Cc3ccncc3)c3ccccc23)cc1", "viability (% of control)": "90.8% (inactive)"}
{"smiles": "CCn1c(-c2nonc2N)nc2cnc(Oc3cccc(NC(=O)c4ccc(OCCN5CCOCC5)cc4)c3)cc21", "Potency": "8.33 µM (active)"}
{"smiles": "Cc1ccc(N(CC2=NCCN2)c2cccc(O)c2)cc1", "Potency": "11.8 µM (active)"}
{"smiles": "NCCCC(N)(C(=O)O)C(F)F", "note": "(stereo unspecified)", "Potency": "5.9 µM (active)"}
{"smiles": "O=c1ncn2nc(Sc3ccc(F)cc3F)ccc2c1-c1c(Cl)cccc1Cl", "Potency": "18.7 µM (active)"}
{"smiles": "CCc1cncnc1N1CCN(Cc2nc3ccc(C(F)(F)F)cc3[nH]2)CC1", "Potency": "5.26 µM (active)"}
{"smiles": "Cc1cc(SCc2sc(-c3ccc(C(F)(F)F)cc3)nc2C)ccc1OCC(=O)O", "viability (% of control)": "123% (inactive)"}
{"smiles": "CCC(=O)N[C@H]1CC[C@H](C(=O)N(C)c2ccc(-c3nc4ccccc4o3)cc2)C1", "Potency": "16.6 µM (active)"}
{"smiles": "CCCCCCCc1ccc(CCc2cccc(O)c2C(=O)O)cc1", "viability (% of control)": "124% (inactive)"}
